Rows were chosen to be rich in hits. Some 0.28% of all compounds tested hit in one or more screens of this group.
NPYLR7 agonist – agonists of mosquito NPYLR7 receptor, primary screen, cell-based, Aedes aegypti, calcium fluorescence, mosquito biting behavior. Aedes aegypti neuropeptide Y-like receptor 7 (NPYLR7). HEK293T NPYLR7/Galpha15, GCaMP6s calcium fluorescence. activation, % at 10 µM. hit rate 0.15% among 270,000. AID 1259423, 2018; in the data active means activation above about 40%
hcGAS lum – Primary biochemical luminescence assay for human cyclic GMP-AMP synthase inhibitors | Q8N884 | recombinant h-cGAS, ATP depletion, Kinase-Glo luminescence | inhibition, % at 12.5 µM | hit rate 0.081% among 290,000 | AID 1259398, 2018
Target sequence (Q8N884 whole entry, looked up): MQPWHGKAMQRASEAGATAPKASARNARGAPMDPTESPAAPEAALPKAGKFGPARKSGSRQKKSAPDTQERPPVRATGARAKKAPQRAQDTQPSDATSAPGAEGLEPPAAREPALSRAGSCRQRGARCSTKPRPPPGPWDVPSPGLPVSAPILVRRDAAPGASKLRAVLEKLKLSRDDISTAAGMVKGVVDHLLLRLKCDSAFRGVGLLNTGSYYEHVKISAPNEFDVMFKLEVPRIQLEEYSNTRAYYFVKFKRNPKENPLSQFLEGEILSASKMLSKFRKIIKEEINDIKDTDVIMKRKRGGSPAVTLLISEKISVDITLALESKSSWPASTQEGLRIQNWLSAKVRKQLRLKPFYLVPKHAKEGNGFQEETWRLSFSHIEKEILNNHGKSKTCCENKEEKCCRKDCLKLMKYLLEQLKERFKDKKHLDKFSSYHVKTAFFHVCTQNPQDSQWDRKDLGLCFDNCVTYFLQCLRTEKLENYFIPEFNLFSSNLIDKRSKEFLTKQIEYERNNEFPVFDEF
mcGAS inh – cyclic GMP-AMP synthase inhibitors, mouse, primary biochemical chemiluminescence. recombinant cGAS, Kinase-Glo ATP depletion luminescence. inhibition, % at 12.5 µM. hit rate 0.15% among 160,000. AID 1259399, 2018. Q8C6L5
Large screens that a line does not name were inactive. Unless noted, no stated cut-off is given here; in the data, active means inhibition above about 40%; inactive means the rest.

O=C(OCc1cc2c(cc1Br)OCO2)c1cccc(O)c1	none (no result: mcGAS inh)
CC(C)S(=O)(=O)Oc1ccc(CN(C(=O)c2cccc(F)c2)C2CC2)cc1	none
O=C(O)CN1C(=O)/C(=C/c2c(F)cccc2Cl)SC1=S	none
COc1ccc(OC)c(-n2c(-c3ccccc3)cc(C(=O)NCCN3CCCCC3)c2C)c1	none
COC(=O)C1=C(C)N(C(C)C)C(=O)C1(NC(=O)c1ccc(C(C)(C)C)cc1)C(F)(F)F (stereo unspecified)	none
Nc1nc(Cl)nc2c1ncn2[C@@H]1O[C@H](CO)[C@H](O)C1O (stereo partly specified)	NPYLR7 agonist 97
Cc1nc2ncccc2cc1C(=O)N1CCC2(CCNC(=O)CC2)CC1	NPYLR7 agonist 55 (no result: mcGAS inh)
CCOC(=O)c1c(N=Cc2nc(-c3ccccc3)oc2O)sc(C)c1C	none
CC(=O)Oc1cccc2c1C(=O)c1c(OC(C)=O)cc(C(=O)O)cc1C2=O	hcGAS lum 57
CN1CCC(=C2c3ccccc3C=Cc3ccccc32)CC1	none
CCOC(=O)c1c(NC(=O)CCl)sc2c1CCCCC2	none
NC(=S)N/N=c1\oc2ccccc2cc1-c1nc2ccccc2[nH]1	none (no result: mcGAS inh)
O=C1CSC(=S)N1N=Cc1cc(Br)c(O)c(Br)c1	NPYLR7 agonist 67.3, hcGAS lum 43.0, mcGAS inh 59.5
Cc1cc(O)c(CN2CCN(C)CC2)c2c1C(=O)/C(=C/c1cc3ccccc3o1)O2	none
N#CC(C#N)=CC(=N)C(C#N)c1cc(O)c(O)c(O)c1 (stereo unspecified)	mcGAS inh 51
N#Cc1c(N)oc(-c2ccccc2)c1-c1ccccc1	hcGAS lum 50
COC(=O)n1c(=O)oc2cc(S(=O)(=O)N3CCOCC3)ccc21	none (no result: mcGAS inh)
C[C@@H](NC(=O)CN1Cc2ccc(N3CCOCC3)nc2C1=O)c1ccccc1	NPYLR7 agonist 61
Cc1ccccc1CNc1ncnc2c1ncn2C1OC(CO)C(O)C1O (stereo unspecified)	NPYLR7 agonist 78
COc1cc(/C=C2\SC(=S)N(C(CC(=O)O)C(=O)O)C2=O)ccc1O (stereo unspecified)	NPYLR7 agonist 67.7
COC(=O)C(C)(C)NC(=O)CCC1CCCCN1C (stereo unspecified)	none (no result: mcGAS inh)
COc1cc(C=NN2C(=O)CSC2=S)cc(Br)c1O	none
O=C1CSC(=S)N1N=Cc1ccc(-c2nc3ccccc3s2)o1	none (no result: mcGAS inh)
CCCCNc1ccc(NCCCC)c2c1C(=O)c1ccccc1C2=O	none
CC(C)Cn1c(=O)c2c(nc3n2CC(C)CN3c2ccc(F)cc2)n(C)c1=O (stereo unspecified)	none
CC(C)(C)c1ccc(/C=C2\SC(=S)NC2=O)cc1	none
NC(=O)c1c(SCC(=O)c2ccc(F)cc2)sc2c(O)cc(=O)[nH]c12	none
O=C1C(Cl)=CC(=NS(=O)(=O)c2ccccc2)C(Cl)=C1Cl	hcGAS lum 59, mcGAS inh 59
COc1ccc2c(c1)CCC(=Cc1cc(Br)ccc1OC)C2=O	none
O=C(Nc1ccccc1F)c1ccc2c(c1)S(=O)(=O)Nc1ncnn1-2	none
N#C/C(=C\c1ccc(O)c(O)c1)C(=O)NCCCc1ccccc1	NPYLR7 agonist 120
Cc1ccc(/C=C2/Oc3cc(O)ccc3C2=O)s1	NPYLR7 agonist 165
CCOc1ccc(C2=NC(=Cc3cc(OC)c4c(c3)OCCO4)C(=O)O2)cc1OCC	none (no result: mcGAS inh)
c1ccc(C2=Nc3ncnn3C(c3ccccc3)C2)cc1 (stereo unspecified)	none
CCOC(=O)CCC(=O)N1CCN(C(=O)c2cc3ccoc3n2Cc2ccc(C)cc2)CC1C (stereo unspecified)	none
O=C(N=Nc1c(O)[nH]c2ccc(Br)cc12)c1ccccc1Cl	NPYLR7 agonist 71.8
COc1ccc(Cl)cc1Nc1nnc(-c2cc3c(ccc4ccccc43)oc2=O)s1	NPYLR7 agonist 59
COC(=O)n1c(=S)oc2cc(Cl)ccc21	mcGAS inh 40
O=c1cc(-c2ccccc2)oc2cc(O)c(O)cc12	none
Nc1nc(Nc2ccccc2)nc2c1ncn2[C@@H]1O[C@H](CO)[C@H](O)C1O (stereo partly specified)	none
CC(C)(CO)CNC(=O)CC(c1ccccc1)c1ccc(F)cc1 (stereo unspecified)	none (no result: mcGAS inh)
Cc1[nH]c(/C=C2\C(=O)Nc3ccccc32)c(C)c1CCC(=O)O	NPYLR7 agonist 74.1 (no result: mcGAS inh)
O=c1[nH]cnc2c1C(c1cccc([N+](=O)[O-])c1)c1c(nc[nH]c1=O)O2	none
COc1ccc(N2C(=O)CSC2c2ccc(NC(=O)c3cccc([N+](=O)[O-])c3)cc2)cc1 (stereo unspecified)	none
Cc1oc(-c2cccc(NC(=O)CC(C)C)c2)nc1CNC(=O)Cc1cc(F)cc(F)c1	NPYLR7 agonist 56
O=c1[nH]c2c(Br)c(Br)c(Cl)cc2o1	mcGAS inh 90
c1ccc(COC2CCCN(Cc3cnc(N4CCCC4)nc3)C2)nc1 (stereo unspecified)	none (no result: mcGAS inh)
COc1ccc(CN2CCC(C(=O)NC(c3ccc(C)cc3)c3ccccn3)CC2)cc1 (stereo unspecified)	none
CCCc1nn(-c2ccc(C)cc2)c(OC(C)=O)c1-c1ccc(NC(=O)c2cccc(Br)c2)cc1	none
OC[C@H]1O[C@@H](n2cnc3c(NC4CCCC4)nc(Cl)nc32)[C@@H](O)C1O (stereo partly specified)	none (no result: mcGAS inh)
COc1cc(-c2cccc(-n3cccn3)c2)ccc1NC(C)=O	none (no result: mcGAS inh)
CCc1nc(-c2ccccc2)nc(N2CCN(C(C)=O)CC2)c1Cc1cc(C)ccc1C	none
Cc1ccc(CN(C)C(=O)CCl)o1	none
O=C(c1cncc(Br)c1)N1CCN(c2nc3nccc(-c4cc(Cl)ccc4Cl)n3n2)CC1	none (no result: NPYLR7 agonist)
C(=Cc1ccccc1)C=NNc1ncnc2ccccc12	NPYLR7 agonist 161 (no result: mcGAS inh)
CC(C)(C)CC(C)(C)N1CC(C(N)=O)CC1=O (stereo unspecified)	none (no result: mcGAS inh)
C=CCN1C(=O)C(Cc2ccc(OC)cc2)S/C1=N\N=C/c1ccco1 (stereo unspecified)	none
N#Cc1c(SCc2ccccc2C(F)(F)F)sc2c(O)cc(=O)[nH]c12	mcGAS inh 63
COc1ccc(NC(=O)CN2C(=O)c3ccccc3NC23CCN(C)CC3)cn1	NPYLR7 agonist 49 (no result: mcGAS inh)
COc1ccc(OCC(O)CN(CCC(C)C)Cc2cccc(OC)c2)cc1 (stereo unspecified)	mcGAS inh 79.2
COc1ccc(NC[C@@H]2C=C(C)[C@H](Cc3nnc(C)o3)C[C@H]2C(C)C)cn1	NPYLR7 agonist 55
Cc1cnc(C(=O)OCC(=O)C(C#N)c2nc(C)cs2)cn1 (stereo unspecified)	none (no result: mcGAS inh)
CSc1ccc(C(=O)N2CC(=O)N(C3CCCCC3)CC(OCc3ccccn3)C2)cc1 (stereo unspecified)	none
CCCCNC(=O)CCCCCNC(N)=O	NPYLR7 agonist 55.1 (no result: mcGAS inh)
CCOP(=O)(Cc1ccc(NC(=O)c2cccc(Br)c2)cc1)OCC	none
CCCC1COCCN1Cc1ccc2ccccc2n1 (stereo unspecified)	none
COc1ccc(C(=O)N(Cc2ccccc2)C2CCC(NC(=O)C3CCN(C(=O)c4ccccc4Cl)CC3)CC2)cc1 (stereo unspecified)	NPYLR7 agonist 45.2
CC(C)c1ccc(CN2CCCC(O)(CN(C)Cc3cnn(C)c3)C2=O)cc1 (stereo unspecified)	none
CC(=O)c1cccc(OCC(=O)N2CCc3cc(F)cc(F)c32)c1	none (no result: mcGAS inh)
CCN(CC)c1ccc(/C=C2/SC(=S)N(CC(=O)O)C2=O)cc1	NPYLR7 agonist 42
Cn1c(Cl)cnc1C(O)C(F)(F)F (stereo unspecified)	none
CCOC(=NC(=O)c1cccc(OC)c1)N(CCc1ccccc1)Cc1ccccc1	none
CCN(CC)Cc1c(O)cc(C)c2c1O/C(=C\c1cc3ccccc3o1)C2=O	NPYLR7 agonist 69.5
CC1CCc2nc(NC(=O)c3cccs3)sc2C1 (stereo unspecified)	none
CCOC(=O)c1sc(NC(=O)CSc2nnc3ccccn23)c(C(=O)OCC)c1C	none
